Results with a measured potency or affinity are listed apart.
Biological target: Acyl-homoserine lactone acylase PvdQ (Pseudomonas aeruginosa (strain ATCC 15692 / DSM 22644 / CIP 104116 / JCM 14847 / LMG 12228 / 1C / PRS 101 / PAO1)) (UniProt Q9I194)
Assay: P. aeruginosa PvdQ acylase inhibitors, dose response, biochemical, fluorescence, plate reader and imaging, cherry-picks (AID 493231);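 also: 0% = neutral control wells and -100% = reference inhibitor wells; more negative values mean stronger inhibition of the acylase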
Conditions: purified PvdQ acylase, fluorogenic substrate; series mostly up to 10 µM; activity change, negative = inhibition: at the top concentration; call rule not given here

Sequence of Acyl-homoserine lactone acylase PvdQ (Pseudomonas aeruginosa (strain ATCC 15692 / DSM 22644 / CIP 104116 / JCM 14847 / LMG 12228 / 1C / PRS 101 / PAO1)) (Q9I194 whole entry, looked up): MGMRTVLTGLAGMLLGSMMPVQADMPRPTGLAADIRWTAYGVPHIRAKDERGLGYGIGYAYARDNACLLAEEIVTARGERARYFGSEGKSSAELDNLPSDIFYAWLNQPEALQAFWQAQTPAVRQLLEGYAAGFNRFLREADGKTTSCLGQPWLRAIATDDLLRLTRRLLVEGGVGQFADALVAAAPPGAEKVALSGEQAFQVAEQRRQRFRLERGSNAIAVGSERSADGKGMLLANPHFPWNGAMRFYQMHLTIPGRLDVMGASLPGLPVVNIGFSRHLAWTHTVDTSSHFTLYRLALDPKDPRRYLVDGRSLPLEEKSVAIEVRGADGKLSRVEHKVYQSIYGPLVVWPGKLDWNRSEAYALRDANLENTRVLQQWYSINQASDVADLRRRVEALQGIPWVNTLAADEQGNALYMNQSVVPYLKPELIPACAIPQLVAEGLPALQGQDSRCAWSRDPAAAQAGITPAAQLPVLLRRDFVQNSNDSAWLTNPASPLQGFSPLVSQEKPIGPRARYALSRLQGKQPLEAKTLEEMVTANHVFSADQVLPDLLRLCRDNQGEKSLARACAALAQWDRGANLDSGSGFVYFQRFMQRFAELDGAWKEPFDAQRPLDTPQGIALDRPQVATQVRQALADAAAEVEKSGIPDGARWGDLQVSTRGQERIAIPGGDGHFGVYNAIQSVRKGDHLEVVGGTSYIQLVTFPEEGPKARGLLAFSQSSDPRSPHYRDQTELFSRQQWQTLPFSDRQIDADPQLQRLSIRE

Activity change, negative = inhibition, inactive:
Cn1cccc1Cc1nnc(SCC(=O)N2CCN(c3ccccc3)CC2)n1-c1ccc(F)cc1 12.8 unspecified
Cn1c(=O)c2[nH]c(-c3ccccc3)c(O)c2n(C)c1=O 9.01 unspecified
CC1CCCCC1NS(=O)(=O)c1ccc(S(=O)(=O)N2CCCC2)cc1 (stereo not given) 13.8 unspecified
CCOC(=O)C1CCCN(C(=O)c2cc(S(=O)(=O)N(C)C)ccc2N2CCCC2)C1 (stereo not given) -100 unspecified
O=C(Nc1nc2cc3c(cc2s1)OCO3)C1=COCCO1 -5.14 unspecified
O=C(CCc1c[nH]c2ccccc12)N/N=C/c1ccc2c(c1)OCO2 13.2 unspecified
O=C(NCC1CCCCC1)c1cc(Br)ccc1Cl 3.04 unspecified
COc1ccc(-c2cn3cc(C)ccc3n2)cc1F -2.17 unspecified
CSC(=S)N/N=C/c1ccccc1 8.93 unspecified
CCOC(=S)SCC(=O)Nc1nccs1 -10.6 unspecified
Cc1cc(C(=O)OCC(=O)Nc2cc(C)on2)c2ccccc2n1 2.6 unspecified
COCCCNC(=O)c1cc(S(=O)(=O)NCCCN2CCCC2=O)ccc1Cl -7.4 unspecified
Cc1ccc(CCNC(=O)CCS(=O)(=O)c2ccc(Br)cc2)cc1 -5.93 unspecified
COC(=O)CNC(c1ccccc1)c1cc(C)ccc1NS(=O)(=O)c1ccc(C)cc1 (stereo not given) -4.14 unspecified
CCOC(=O)CC(NC(=O)c1ccco1)c1ccccc1Cl (stereo not given) 4.68 unspecified
CC1CC(Nc2ccccc2)c2ccccc2N1C(=O)c1ccco1 (stereo not given) 5.12 unspecified
COC(=O)c1ccc(-c2nc3ccccc3[nH]2)cc1 -13.8 unspecified
O=C(/C=C/c1ccc(Cl)cc1)N1CCN(c2ccccc2[N+](=O)[O-])CC1 -7.05 unspecified
COc1ccc(S(=O)(=O)NCCc2ccccc2)c2cccnc12 15 unspecified
Cc1cc(NC(=O)c2ccc(Br)c([N+](=O)[O-])c2)no1 7.95 unspecified
O=C1/C(=C/c2cccc([N+](=O)[O-])c2)Oc2cc(O)ccc21 -11.7 unspecified
COC(=O)C(C(=O)OC)c1ncccc1[N+](=O)[O-] 7.66 unspecified
COc1ccc(CC(=O)NNC(=S)NCC2CC2)cc1OC -1.58 unspecified
CC(NC(=O)C1CCCN(C(=O)c2ccc(Cl)cc2)C1)c1cccc(C(F)(F)F)c1 (stereo not given) -0.568 unspecified
Cc1onc(-c2ccccc2)c1C(=O)c1c[nH]c(C(=O)NCCCN2CCOCC2)c1 9.9 unspecified
COc1ccc(OCCCC(=O)Nc2cccc(SC)c2)cc1 -103 unspecified
CCSc1nc2cc(OC)c(OC)cc2c(=O)n1CC 3.52 unspecified
CC(=O)c1ccc(NC(=S)N2CCCC(CO)C2)cc1 (stereo not given) 10.3 unspecified
COc1ccc(-c2nn(-c3ccccc3)cc2/C=C2/SC(=S)N(CCC(=O)O)C2=O)cc1 -8.74 unspecified
O=C(/C=C/c1cccs1)Nc1ccncc1 -7.98 unspecified
COC(=O)c1sccc1N/N=C/c1ccc(OC)c(OC)c1OC 10 unspecified
CCOc1ccc(NC(=S)NCc2cccnc2)cc1 4.97 unspecified
CCOC(=O)c1ccc(Nc2ncccc2[N+](=O)[O-])cc1 4.71 unspecified
COCC(=O)Oc1c(S(=O)(=O)c2ccc(C)cc2)c(C)nn1-c1ccccc1 2.79 unspecified
N#C/C(C(=S)Nc1ccccc1)=C1/NN=C(N2CCOCC2)N1c1ccccc1 1.34 unspecified
